Data from PubChem BioAssay AID1117264 (The Scripps Research Institute Molecular Screening Center, 2014).
Screen size: about 89,000 compounds; about 440 (0.49%) were called active.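 Rule for the calls: active = inhibition above the mean inhibition across all screened compounds plus 3 SD (cut at about 11% in these data); inactive = the rest.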 For the sample, actives were picked, then their nearest neighbours and some compounds at random.

Target: RNA-editing ligase 1, mitochondrial (Trypanosoma brucei brucei) (UniProt P86926)
Sequence (P86926 whole entry, looked up): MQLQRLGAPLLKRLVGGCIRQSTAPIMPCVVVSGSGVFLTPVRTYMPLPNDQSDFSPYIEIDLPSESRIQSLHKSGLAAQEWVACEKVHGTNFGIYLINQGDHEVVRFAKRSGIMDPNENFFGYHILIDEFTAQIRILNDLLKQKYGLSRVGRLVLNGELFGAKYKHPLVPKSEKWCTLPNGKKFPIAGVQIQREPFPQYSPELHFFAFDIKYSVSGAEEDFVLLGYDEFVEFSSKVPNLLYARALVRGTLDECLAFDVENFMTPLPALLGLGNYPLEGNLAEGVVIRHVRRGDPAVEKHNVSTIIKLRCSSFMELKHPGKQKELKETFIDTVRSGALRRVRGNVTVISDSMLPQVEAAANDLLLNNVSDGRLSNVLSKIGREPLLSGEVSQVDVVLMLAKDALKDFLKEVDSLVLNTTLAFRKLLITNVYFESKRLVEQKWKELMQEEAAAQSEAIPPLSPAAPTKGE
Assay: TbREL1 RNA ligase inhibitors, primary screen, biochemical, FRET fluorescence (AID 1117264);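 note: 0% = plate median of test wells and 100% = NSC42067 control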
Settings: TbREL1 RNA ligation, at 9.66 µM, active compounds read high

Compound | inhibition
CN1CCN(c2cc(N3CCNCC3)ccc2[N+](=O)[O-])CC1 | 13.9% (active)
CSc1ccc(C(=O)C2CCCN(Cc3ccn[nH]3)C2)cc1 (stereo not given) | 0.96% (inactive)
CCOC(=O)CNC(=O)N1Cc2cc(N3CCCCC3)ccc2-n2nncc2C1 | 2.4% (inactive)
COc1ccc(-n2nnnc2C(c2cccc3ccccc23)N2CCC(n3c(=O)[nH]c4ccccc43)CC2)cc1 (stereo not given) | -2.29% (inactive)
COc1cccc(-c2nc3ccc(N4CCN(C)CC4)cc3[nH]2)c1 | 5.54% (inactive)
COc1cc(C(=O)N2Cc3ccc(Br)cc3-n3nncc3C2)cc(OC)c1OC | 2.36% (inactive)
COc1ccc(-c2nn(CCC#N)cc2C(=O)O)cc1 | -2.19% (inactive)
CCOP(=O)(OCC)C(NC(=O)NC)C(N)=O (stereo not given) | 2.84% (inactive)
CN1CCN(C(=S)SCC(=O)Nc2ccc(Cl)cc2C(=O)c2ccccc2)CC1 | 2.78% (inactive)
COC(=O)C1=C(c2ccccc2OCc2ccccc2)C[C@@H]2CC[C@H]1N2C(=O)NCc1ccc(OC)cc1 | -0.93% (inactive)
O=c1[nH]c2ccccc2n1C1CCN(C(c2ccccc2)c2nnnn2Cc2ccccc2)CC1 (stereo not given) | 23.1% (active)
CCC(=NCCc1ccccc1)c1c(O)n(C2CCCCC2)c(=O)[nH]c1=O | -0.24% (inactive)
COC(=O)C1=C(c2ccc(F)cc2OCc2ccccc2)C[C@@H]2CC[C@H]1N2C(=O)NCc1ccc(C(C)(C)C)cc1 | -1.57% (inactive)
CC1CCCCN1Cc1cccnc1 (stereo not given) | 13.3% (active)
Cc1cccc(NC(=O)N2CC3CC(C2)c2cccc(=O)n2C3)c1 (stereo not given) | 3.86% (inactive)
